Among the data in PubChem BioAssay AID463195 (Sanford-Burnham Center for Chemical Genomics, 2010) are inhibition values, retold here.

Among all 330,000 compounds or so, about 4,600 (1.4%) were called active. Many of the other results were omitted from the sample, so actives are more common in it than they were. A number with no mark means an inactive call.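 The calls were made as follows: active = inhibition of 40% or more at the single tested concentration; inactive = the rest.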

A short description of this assay: wild-type TIM10 yeast growth inhibition – luminescence, uHTS, counter-screen for tim10-1 yeast inhibitor project, primary screen (AID 463195).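 Also: wild-type TIM10 isogenic control strain grown at permissive 25 °C; 0% = DMSO yeast wells and 100% = minimal medium wells without yeast.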 As to conditions: S. cerevisiae TIM10 strain growth, BacTiter-Glo luminescence, 24 h; at 10 µM; hits give high values.
For `Cc1ccc(-c2nc3ccccc3c(=O)n2-c2ccc(Br)cn2)cc1`, the inhibition was 43.5% (active).
In the case of `Cn1c(C(=O)N2CCC(C(=O)N3CCC4(CC3)OCCO4)CC2)cc2sccc21` it was 1.3%; in that of `COc1ccc(CCn2c(O)c(C=NC3CC3)c(=O)[nH]c2=O)cc1OC`, 0.042%.
In the case of `CC[C@H]1CC2CN3CCc4c([nH]c5ccccc45)C(C(=O)OC)(C2)C13` (stereo not given in full) it was -1.49%; in that of `Cc1c(C(=O)O)cccc1-n1c(C)cc(/C=C2\C(=O)NC(=O)N(c3ccc4c(c3)OCO4)C2=O)c1C`, -7.16%.
As for `COC(=O)C1=C(c2ccccc2)C[C@@H]2CC[C@H]1N2C(=O)N1CCCCC1`, the inhibition was 28.7%.
Regarding `CC(C(=O)Nc1ccc(Cl)cc1Cl)N1CC=C(c2ccccc2)CC1` (stereo not given), the inhibition is 15.3%.
As for `O=c1c2ccccc2nc(-c2ccc(Cl)cc2Cl)n1-c1ccncc1`, the inhibition is 18.8%.
The result for `CCc1cccc2c(C#N)cn(CC(=O)N3CCOCC3)c12` reads 9.92%; that for `CC(=O)Cc1ccc(OC(C)C)cc1`, -13.5%.
The result for `O=C1NC(=O)N(c2ccccc2)C(=O)/C1=C/c1ccc([N+](=O)[O-])s1` reads 85.5% (active); that for `O=c1c2ccccc2nc(-c2ccco2)n1-c1ccc(Br)cn1`, 5.95%.
The result for `CCCCCn1c(=O)c(C(=O)Nc2c(C)n(C)n(-c3ccccc3)c2=O)c(O)c2ccccc21` reads 24.7%.
In the case of `O=[N+]([O-])c1cnc2ccc3ccccc3c2c1`, the inhibition was -22.9%.
As for `Cc1cccc(NC(=O)N2CC3CC(C2)c2cccc(=O)n2C3)c1` (stereo not given), the inhibition was -9.99%.
As for `CCN1c2nc3c(C)cccn3c(=O)c2CC2(C(=O)N(C)C(=O)N(C)C2=O)C1C` (stereo not given), the inhibition is 5.19%.
Consider `C/C(=N/O)c1ccc2ccc3ccccc3c2c1`, for which the inhibition was 40.7% (active).
In the case of `C/C(CCc1c[nH]c2ccccc12)=N\O` it was 6.37%; in that of `O=c1c2ccccc2nc(-c2ccccc2)n1-c1ccccn1`, 9.32%; in that of `Cc1cc2ccccn2c1C(C[N+](=O)[O-])c1c(F)cccc1Cl` (stereo not given), 52.7% (active).
Regarding `COc1ccc(N2C(=O)/C(=C/c3ccco3)C(=O)NC2=S)cc1`, the inhibition was -0.32%.
In the case of `COc1cccc(N2C(=O)NC(=O)/C(=C\c3ccc([N+](=O)[O-])s3)C2=O)c1` it was 78.4% (active); in that of `CCN(CC)CCOC(=O)c1cc2cc(COC)ccc2o1`, -10.2%.
In the case of `C=CC12CN(C)[C@@H]3C4CO[C@H](C[C@H]41)[C@]1(C(=O)Nc4ccccc41)[C@@H]32` (stereo not given in full) it was -2.08%.
On to `CC(C)CN1CCN(Cc2ccccc2C(F)(F)F)CC1CCO` (stereo not given), for which the inhibition was -6.36%.
